{"source": "the supplement of paper PMC13380429", "note": "Values without a mark were called inactive."}
{"system": "Vero E6 infected with SARS-CoV-2", "experiment": "SARS-CoV-2 infection rate relative to infected DMSO; higher = more infection, active = 60 or less", "settings": "24 h", "units": {"SARS-CoV-2 infection rate": "%"}}
{"molecule": "CCn1nc(C(=O)O)c(=O)c2cc3c(cc21)OCO3", "note": "[cinoxacin] (10 µM)", "SARS-CoV-2 infection rate": 104}
{"molecule": "C1COC(NC(C2CC2)C2CC2)=N1", "note": "[rilmenidine] (10 µM)", "SARS-CoV-2 infection rate": 99.5}
{"molecule": "CCC(=O)O[C@]1(C(=O)CCl)[C@@H](C)C[C@H]2[C@@H]3CCC4=CC(=O)C=C[C@]4(C)[C@@]3(F)[C@@H](O)C[C@@]21C", "note": "[clobetasol-propionate] (10 µM)", "SARS-CoV-2 infection rate": 105}
{"molecule": "O=C1C(O)=C([C@H]2CC[C@H](c3ccc(Cl)cc3)CC2)C(=O)c2ccccc21", "note": "[atovaquone] (0.833333 µM)", "SARS-CoV-2 infection rate": 106}
{"molecule": "Nc1ccn([C@@H]2O[C@@](CO)(CCl)[C@@H](O)[C@H]2F)c(=O)n1", "note": "(10 µM)", "SARS-CoV-2 infection rate": 104}
{"molecule": "Nc1cccc(-c2cc3c(Oc4cccc(O)c4)ncnc3[nH]2)c1", "note": "(0.833333 µM)", "SARS-CoV-2 infection rate": 104}
{"molecule": "N=C(N)NS(=O)(=O)c1ccc(N)cc1", "note": "[sulfaguanidine] (10 µM)", "SARS-CoV-2 infection rate": 108}
{"molecule": "CCCCCC(C)N", "note": "(stereo not given) [tuaminoheptane] (10 µM)", "SARS-CoV-2 infection rate": 109}
{"molecule": "CC(C)[C@H]1C(=O)N[C@@H](CCCNC(=N)N)C(=O)NCC(=O)N[C@@H](CC(=O)O)C(=O)N[C@H](Cc2ccccc2)C(=O)N1C", "note": "[cilengitide] (10 µM)", "SARS-CoV-2 infection rate": 109}
{"molecule": "CC(=O)NS(=O)(=O)c1ccc(N)cc1", "note": "[sulfacetamide] (10 µM)", "SARS-CoV-2 infection rate": 100}
{"molecule": "C[C@H](Cc1cc2c(c(C(N)=O)c1)N(CCCO)CC2)NCCOc1ccccc1OCC(F)(F)F", "note": "[silodosin] (10 µM)", "SARS-CoV-2 infection rate": 106}
{"molecule": "NC(=O)CC[C@H](N)C(=O)O", "note": "[L-glutamine] (10 µM)", "SARS-CoV-2 infection rate": 94}
{"molecule": "OCCOc1ccc(/C(=C(/CCCl)c2ccccc2)c2ccccc2)cc1", "note": "[ospemifene] (10 µM)", "SARS-CoV-2 infection rate": 97.5}
{"molecule": "CC(C)(C)C1CCc2c(sc(NC(=O)c3ccco3)c2C(=O)O)C1", "note": "(stereo not given) (0.833333 µM)", "SARS-CoV-2 infection rate": 106}
{"molecule": "C=C1/C(=C\\C=C2/CCC[C@]3(C)[C@@H]([C@H](C)/C=C/[C@H](C)C(C)(C)O)CC[C@@H]23)C[C@@H](O)C[C@@H]1O", "note": "[ercalcitriol] (10 µM)", "SARS-CoV-2 infection rate": 97.5}
{"molecule": "CC(=O)OC[C@H]1O[C@@H](n2ccc(=O)[nH]c2=O)[C@H](OC(C)=O)[C@@H]1OC(C)=O", "note": "[uridine-triacetate] (10 µM)", "SARS-CoV-2 infection rate": 112}
{"molecule": "Cc1cc2c(N3CCCC3)nc(N3CCCC3)nc2n1C", "note": "(10 µM)", "SARS-CoV-2 infection rate": 75}
{"molecule": "CN(Cc1ccccc1)C(=O)[C@H](Cc1ccc2ccccc2c1)NC(=O)[C@@H]1C[C@@H](O)CN1C(=O)c1cn(C)c2ccccc12", "note": "(10 µM)", "SARS-CoV-2 infection rate": 104}
{"molecule": "CC(=O)CC(=O)O", "note": "[lithium-acetoacetate] (10 µM)", "SARS-CoV-2 infection rate": 102}
{"molecule": "CCCCCCCC/C=C/CCCCCCCC(=O)OC[C@H]1O[C@@H](n2ccc(N)nc2=O)C(F)(F)[C@@H]1O", "note": "[gemcitabine-elaidate] (0.833333 µM)", "SARS-CoV-2 infection rate": 112}
{"molecule": "CCn1nc(C2CCN(C(=O)CCO)CC2)nc1-c1cnc(N)c(-c2nnc(C(C)(C)C)o2)n1", "note": "(0.833333 µM)", "SARS-CoV-2 infection rate": 94}
{"molecule": "CCCC[C@H](NC(C)=O)C(=O)N[C@H]1CC(=O)NCCCC[C@@H](C(=O)O)NC(=O)[C@H](Cc2c[nH]c3ccccc23)NC(=O)[C@H](CCCNC(=N)N)NC(=O)[C@@H](Cc2ccccc2)NC(=O)[C@H](Cc2c[nH]cn2)NC1=O", "note": "[bremelanotide] (10 µM)", "SARS-CoV-2 infection rate": 96.5}
{"molecule": "Cc1nnc(C(C)C)n1C1C[C@H]2CC[C@@H](C1)N2CC[C@H](NC(=O)C1CCC(F)(F)CC1)c1ccccc1", "note": "(stereo in doubt) [maraviroc] (10 µM)", "SARS-CoV-2 infection rate": 112}
{"molecule": "C[C@H]1N=C(N(C)C)N=C(N)N1", "note": "[imeglimin] (10 µM)", "SARS-CoV-2 infection rate": 99}
{"molecule": "CNCCCN1c2ccccc2CCc2ccccc21", "note": "[desipramine] (10 µM)", "SARS-CoV-2 infection rate": 81}
{"molecule": "COc1ccc2c(c1)C=C1Cn3c-2c(C2CCCCC2)c2ccc(cc23)C(=O)NS(=O)(=O)N(C)CCOCCN(C)C1=O", "note": "(10 µM)", "SARS-CoV-2 infection rate": 97.5}
{"molecule": "CCN1CCN(Cc2ccc(Nc3ncc(F)c(-c4cc(F)c5nc(C)n(C(C)C)c5c4)n3)nc2)CC1", "note": "[abemaciclib] (10 µM)", "SARS-CoV-2 infection rate": 107}
{"molecule": "COc1ccc(-n2[nH]c3c4c(ncc3c2=O)CCCCC4)cc1", "note": "(10 µM)", "SARS-CoV-2 infection rate": 96}
{"molecule": "Cc1cccn2c(=O)c(/C=C(\\C#N)c3nc4ccccc4s3)c(Oc3ccc(F)cc3)nc12", "note": "(10 µM)", "SARS-CoV-2 infection rate": 102}
{"molecule": "CCOC(=O)CCC(=O)O[C@H]1[C@H](O[C@@H]2[C@@H](C)[C@H](O[C@H]3C[C@@](C)(OC)[C@@H](O)[C@H](C)O3)[C@@H](C)C(=O)O[C@H](CC)[C@@](C)(O)[C@H](O)[C@@H](C)C(=O)[C@H](C)C[C@@]2(C)O)O[C@H](C)C[C@@H]1N(C)C", "note": "[erythromycin-ethylsuccinate] (10 µM)", "SARS-CoV-2 infection rate": 118}
{"molecule": "CC(C)n1nccc1-c1ncccc1COc1cccc(O)c1C=O", "note": "[voxelotor] (10 µM)", "SARS-CoV-2 infection rate": 102}
{"molecule": "O=C(Oc1ccccc1)c1ccccc1O", "note": "[phenyl-salicylate] (10 µM)", "SARS-CoV-2 infection rate": 103}
{"molecule": "C[C@H]1O[C@H](O[C@H]2[C@H](O)[C@@H](O)[C@@H](O[C@H]3[C@H](O)[C@@H](O)C(O)O[C@@H]3CO)O[C@@H]2CO)[C@H](O)[C@@H](O)[C@@H]1N[C@H]1C=C(CO)[C@@H](O)[C@H](O)[C@H]1O", "note": "(stereo not given in full) [acarbose] (10 µM)", "SARS-CoV-2 infection rate": 100}
{"molecule": "C[C@H](CCC(=O)O)[C@H]1CC[C@H]2[C@@H]3CC[C@@H]4C[C@H](O)CC[C@]4(C)[C@H]3CC[C@]12C", "note": "[lithocholic-acid] (10 µM)", "SARS-CoV-2 infection rate": 110}
{"molecule": "C1CCC(/N=C(\\NC23CC4CC(CC(C4)C2)C3)N2CCOCC2)CC1", "note": "(10 µM)", "SARS-CoV-2 infection rate": 110}
{"molecule": "Cc1ccc(OC[C@@H](O)[C@H](C)NC(C)C)c2c1CCC2", "note": "(racemic) (10 µM)", "SARS-CoV-2 infection rate": 110}
{"molecule": "CCNC(=O)[C@H]1O[C@@H](n2cnc3c(N)nc(NCCc4ccc(CCC(=O)O)cc4)nc32)[C@H](O)[C@@H]1O", "note": "(10 µM)", "SARS-CoV-2 infection rate": 115}
{"molecule": "CC=C1C(=O)C[C@H]2[C@@H]3CCC4=CC(=O)CC[C@]4(C)[C@H]3CC[C@]12C", "note": "(10 µM)", "SARS-CoV-2 infection rate": 91}
{"molecule": "CC[C@@]1(O)C(=O)OCc2c1cc1n(c2=O)Cc2cc3cc(O)ccc3nc2-1", "note": "[10-hydroxycamptothecin] (10 µM)", "SARS-CoV-2 infection rate": 103}
{"molecule": "CN1C(=O)OC(C)(C)C1=O", "note": "[trimethadione] (10 µM)", "SARS-CoV-2 infection rate": 106}
